Screens as filed in PubChem BioAssay.
Sampled rows, rich in hits. Any-hit rate of the full collection: about 21%.
DRD3 antagonist: qHTS of D3 Dopamine Receptor Antagonist: qHTS; D3R cells, DiscoveRx beta-arrestin luminescence, antagonist mode; active compounds read low; max response, negative = inhibition, %; 360,000 tested, 2.5% active; AID 652054, 2013; in the data active means max response below about -50%; inconclusive means no clear call, values can overlap the other calls; further: on the % scale 0 is the no-effect control and ±100 the full control effect
Target sequence (P35462 whole entry, looked up): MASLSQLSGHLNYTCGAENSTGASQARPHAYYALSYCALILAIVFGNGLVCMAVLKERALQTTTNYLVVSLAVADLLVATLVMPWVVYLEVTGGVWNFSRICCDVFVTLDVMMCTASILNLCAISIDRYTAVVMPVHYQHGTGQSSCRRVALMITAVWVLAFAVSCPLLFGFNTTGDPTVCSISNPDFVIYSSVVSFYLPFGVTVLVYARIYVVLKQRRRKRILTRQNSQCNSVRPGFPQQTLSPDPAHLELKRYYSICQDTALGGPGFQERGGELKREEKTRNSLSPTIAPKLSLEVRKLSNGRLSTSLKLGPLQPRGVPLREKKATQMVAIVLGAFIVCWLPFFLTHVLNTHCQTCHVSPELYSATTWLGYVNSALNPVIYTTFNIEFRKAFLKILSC
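Cells plated overnight at 1500 cells/well, then exposed to library compounds with dopamine controls for 90 minutes at 37 degrees C. DiscoveRx reagent added for 30–60 minutes at room temperature; luminescence read, quantitative HTS format.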
DT40 TDP1 CPT: qHTS for Inhibitors of human tyrosyl-DNA phosphodiesterase 1 (TDP1): qHTS in cells in presence of CPT. chicken DT40 Tdp1-/-;hTDP1 cells + 20 nM CPT, ATP luminescence, 48 h. Potency, µM (series often up to 46.2 µM), inactives show top-dose activity change, negative = growth inhibition, actives largely listed as inhibitors. 420,000 tested, 12% active. AID 686979, 2013; further: potency means the concentration at half of the fitted maximal effect; on the % scale 0 is the no-effect control and ±100 the full control effect; nearly all actives have a fitted effect of over 55% in size
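Chicken DT40 Tdp1-/- cells stably complemented with human TDP1 were seeded at 400 cells/well in medium containing 20 nM camptothecin, exposed to pin-transferred compounds, and grown at 37 °C for at least 48 hr. Viability was read as ATP luminescence.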
DT40 TDP1 no CPT: qHTS for Inhibitors of human tyrosyl-DNA phosphodiesterase 1 (TDP1): qHTS in cells in absence of CPT | AID 686978, 2013 | Potency, µM (doses to about 46.2 µM), for inactives: top-dose activity change, negative = growth inhibition, actives largely listed as inhibitors | 420,000 tested, 15% active | DT40 Tdp1-/- hTDP1 cells, no CPT, ATP luminescence, 48 h; further: potency means the concentration at half of the fitted maximal effect; on the % scale 0 is the no-effect control and ±100 the full control effect; nearly all actives have a fitted effect of over 55% in size
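Cells were dispensed at 400 per well, compounds added by pin tool, plates incubated ≥48 hr at 37 °C, then CellTiter-Glo added for 30 min at room temperature before luminescence reading. Line: DT40 Tdp1-/- complemented with hTDP1; camptothecin omitted.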
ClpP mod: qHTS Assay for Activators of ClpP. ATP-dependent Clp protease proteolytic subunit (Bacillus subtilis (strain 168)), P80244. Potency, µM (doses to about 57.5 µM), without a hit: top-dose activity change, negative = active. purified B. subtilis ClpP, FRET peptide cleavage, 20 min. 340,000 tested, 1.9% active; active means well fitted falling curve with a large enough effect; inconclusive means small, poorly fitted or top-dose-only effect; inactive means no such curve, though single readings can be large or run the other way; further: potency means the concentration at half of the fitted maximal effect; the source files actives as falling curves though it sought activators and does not explain the sign; nearly all actives have a fitted effect of over 65% in size
Target sequence (P80244 whole entry, looked up): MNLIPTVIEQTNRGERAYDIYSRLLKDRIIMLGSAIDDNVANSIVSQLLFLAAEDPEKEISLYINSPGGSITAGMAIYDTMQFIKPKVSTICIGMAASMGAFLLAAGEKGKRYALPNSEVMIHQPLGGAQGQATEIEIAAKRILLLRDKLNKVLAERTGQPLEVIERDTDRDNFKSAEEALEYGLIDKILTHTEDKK
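FRET quenching reversal measured ClpP activation: 10 microg/mL B. subtilis ClpP at pH 8 with the FRET-FV decapeptide, read at 430 nm after 320 nm excitation. The 20-min minus 0-min signal was scaled between DMSO/no-enzyme wells and ADEP (5.8 microM final).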
IL1B secr inh: qHTS for Inhibitors of Inflammasome Signaling: IL-1-beta AlphaLISA Primary Screen; THP-1 LPS/ATP IL-1B secretion, AlphaLISA, 16 h; active compounds read low; activity change, % at 57.5 µM; 360,000 tested, 4.7% active; AID 743279, 2014; in the data active means activity change below about -50%; inconclusive means mostly about -30% to -49%; further: on the % scale 0 is the no-effect control and ±100 the full control effect
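Secreted IL-1B measured by AlphaLISA bead assay after 16 h compound exposure of THP-1 cells; compounds (final up to 57.5 uM) added 1 h before LPS (250 ng/mL) and ATP (1.25 mM) stimulation; lower signal means less secretion.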
DRD3 agonist: qHTS of D3 Dopamine Receptor Agonist: qHTS; D(3) dopamine receptor (Homo sapiens), P35462; D3R DiscoveRx beta-arrestin cells, luminescence, 90 min; max activation, %; 410,000 tested, 0.58% active; in the data active means max activation above about 30%; further: 0% is about no effect
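Agonist-mode cell screen: cells plated at 1500/well and incubated overnight at 37 °C, then exposed to library compounds for 90 min at 37 °C. Detection reagent was added for 30–60 min at room temperature, and luminescence was read.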
* marks the source's active call; other numbers are inactive results; [ ] = remark or other dose. Unless noted, the call rests on the fitted dose curve; in most records, active means well fitted inhibition curve with a large enough effect; inconclusive means small, poorly fitted or top-dose-only effect; inactive means flat fitted curve, though single readings scatter.

COc1ccc(NC(=O)c2ccc(COc3ccc(C)cc3)o2)cc1 was read as DRD3 antagonist -0.5, DT40 TDP1 CPT inconclusive, DT40 TDP1 no CPT inconclusive, ClpP mod 12.1%, IL1B secr inh 8.5 and DRD3 agonist 2.0.
Screening Cc1ccc(C)c(NC(=O)CSc2cccc3cccnc23)c1 returned DRD3 antagonist -23.8, DT40 TDP1 CPT 1.7%, DT40 TDP1 no CPT -5.9%, ClpP mod 0.4%, IL1B secr inh 3.4 and DRD3 agonist -8.1.
`COc1cc(/C=N/NC(=O)CSc2n[nH]c(=O)[nH]c2=O)cc(OC)c1O` gave DRD3 antagonist -3.3, DT40 TDP1 CPT 18.1%, DT40 TDP1 no CPT 2.4%, IL1B secr inh 23.6 and DRD3 agonist 6.8.
Screening COc1ccc(-c2noc(-c3ccccc3C(=O)Nc3cccnc3)n2)cc1 returned DRD3 antagonist 0.0, DT40 TDP1 CPT inconclusive, DT40 TDP1 no CPT inconclusive, ClpP mod -10.3%, IL1B secr inh -0.6 and DRD3 agonist 2.5.
`COC(=O)c1ccccc1NC(=O)COC(=O)C1CCCCC1` gave DRD3 antagonist 3.0, DT40 TDP1 CPT -15.3%, DT40 TDP1 no CPT 0.1%, ClpP mod -6.1%, IL1B secr inh 25.2 and DRD3 agonist 2.5.
For CCO[C@@H]1OC(C(=O)NCc2nc3ccccc3[nH]2)=C[C@H](C(C)(C)C)[C@H]1CCCO the results were DRD3 antagonist -13.5, DT40 TDP1 CPT 1.3µM*, DT40 TDP1 no CPT 1.16µM*, ClpP mod 0.2%, IL1B secr inh 33.6 and DRD3 agonist -2.2.
COc1cc(-c2cccc(Cl)c2)cc2c1OCCN(C(=O)CCn1ccc(C)n1)C2 was read as DT40 TDP1 CPT 1.4%[9.04 µM] and DT40 TDP1 no CPT inconclusive.
For O=C1c2cccc3c([N+](=O)[O-])ccc(c23)C(=O)N1Cc1cccnc1 the results were DRD3 antagonist -26.3, DT40 TDP1 CPT 3.66µM*, DT40 TDP1 no CPT 4.61µM*, ClpP mod -2.0%, IL1B secr inh -101.0* and DRD3 agonist -20.9.
For COc1ccc(/C=N/NC(=O)c2nn(-c3ccc(Cl)cc3)c(=O)c3c(N)scc23)cc1 the results were DRD3 antagonist 5.8, DT40 TDP1 CPT 5.8µM*, DT40 TDP1 no CPT 2.59µM*, ClpP mod -0.8%, IL1B secr inh -1.0 and DRD3 agonist -1.2.
CC(C)(C)NC(=O)c1ccc2c(c1)C1C3CCC(C3)C1C(c1ccccc1)N2 (centres undefined) was read as DRD3 antagonist -6.6, DT40 TDP1 CPT 13µM*, DT40 TDP1 no CPT 11.6µM*, ClpP mod -10.0%, IL1B secr inh inconclusive and DRD3 agonist 1.9.
CCOC(=O)C1CCN(Cc2nc3ccc(Cl)cc3n2CCO)CC1 was read as DRD3 antagonist -66.1*, DT40 TDP1 CPT 20.6µM*, DT40 TDP1 no CPT inconclusive, ClpP mod 0.1%, IL1B secr inh -24.7 and DRD3 agonist -0.1.
`Cc1ccccc1CN1CCc2c(OCC(=O)N3CCCCC3)cccc2C1=O` gave DRD3 antagonist 0.0, DT40 TDP1 CPT inconclusive, DT40 TDP1 no CPT inconclusive, ClpP mod -1.1%, IL1B secr inh inconclusive and DRD3 agonist 8.6.
Screening COc1ccc(-n2c(-c3ccccc3F)nc3c(cnn3-c3ccc(C)cc3)c2=O)cc1 returned DT40 TDP1 CPT 20.6µM*, DT40 TDP1 no CPT 13µM*, ClpP mod 25.1µM* and DRD3 agonist -10.1.
`O=c1[nH]c2ccc(S(=O)(=O)N3CCN(Cc4ccccc4)CC3)cc2[nH]c1=O` gave DRD3 antagonist 2.6, DT40 TDP1 CPT 7.7%, DT40 TDP1 no CPT 6.1%, ClpP mod 28.2µM*, IL1B secr inh 3.5 and DRD3 agonist 6.1.
COc1ccccc1CNC(=O)c1ccccc1OC was read as DRD3 antagonist 8.7, DT40 TDP1 CPT -21.3%, DT40 TDP1 no CPT -19.7%, ClpP mod -6.4%, IL1B secr inh inconclusive and DRD3 agonist 0.9.
Screening O=C(Nc1ccc(F)cc1F)C(Cc1ccccc1)N1Cc2ccccc2C1=O (centres undefined) returned DT40 TDP1 CPT inconclusive, DT40 TDP1 no CPT -21.4%, ClpP mod 0.9% and DRD3 agonist -16.3.
`COc1ccccc1C(=O)N[C@@H]1c2ccccc2C2(CCN(Cc3ccc4c(c3)OCO4)CC2)[C@H]1O` gave DT40 TDP1 CPT -4.6%[9.04 µM] and DT40 TDP1 no CPT inconclusive.
COc1ccc(-c2cc(C(F)(F)F)n3nc(C(=O)O)cc3n2)cc1OC was read as DRD3 antagonist -13.3, DT40 TDP1 CPT 3.8%, DT40 TDP1 no CPT -20.7%, ClpP mod -0.9%, IL1B secr inh -2.8 and DRD3 agonist -6.3.
Cc1ccc(CSc2cn(CC(=O)N3CCCC3)c3ccccc23)cc1 was read as DT40 TDP1 CPT 16.4µM*, DT40 TDP1 no CPT 16.4µM*, ClpP mod -0.5% and DRD3 agonist -1.7.
Screening N#CC(C#N)=c1ccc2c(c1)N1C3=C(CCCC3)CC3CCCCC31N=2 (centres undefined) returned DRD3 antagonist 18.0, DT40 TDP1 CPT inconclusive, DT40 TDP1 no CPT inconclusive, ClpP mod -9.8%, IL1B secr inh -116.7* and DRD3 agonist -0.5.
CCOC(=O)C1CCCN(CCCc2ccccc2)C1 (centres undefined) was read as DRD3 antagonist -65.3*, DT40 TDP1 CPT 0.7%, DT40 TDP1 no CPT -21.2%, ClpP mod 3.2%, IL1B secr inh 15.2 and DRD3 agonist -16.3.
`CC[C@H](C)[C@@H]1NC(=O)[C@H]([C@@H](C)CC)NC(=O)[C@@H](CC(C)C)NC(=O)[C@H](Cc2ccccc2)NC(=O)[C@H](Cc2ccccc2)NC(=O)[C@@H]2CCCN2C(=O)[C@@H]2CCCN2C(=O)[C@H](C(C)C)NC(=O)[C@H](CC(C)C)NC1=O` gave DRD3 antagonist 22.7, DT40 TDP1 CPT 6.51µM*, DT40 TDP1 no CPT 8.2µM*, ClpP mod 1.7%, IL1B secr inh -15.0 and DRD3 agonist -2.6.
For CCOc1ccc(/C=N/Nc2cc(N3CCOCC3)nc(C)n2)c(O)c1 the results were DRD3 antagonist -6.8, DT40 TDP1 CPT inconclusive, DT40 TDP1 no CPT inconclusive, ClpP mod 0.0%, IL1B secr inh 74.4 and DRD3 agonist -5.3.
